ERa SRC1 pot – enhances coactivator binding to human estrogen receptor alpha | P03372 | coactivator binding (% of control), % at 25.6 µM | TR-FRET ERalpha-LBD/SRC-Cy5 coactivator binding, 2 h; 100 = basal binding, no effect | 1.3% of 86,000 active | AID 639; in the data active = activity above about 200%;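 note: binding measured in presence of low estradiol as agonist stimulus; 0% = peptide alone without receptor and 100% = receptor with peptide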
PTPN22 act – increases human PTPN22 phosphatase activity | Q9Y2R2 | recombinant LYP, DiFMUP fluorescence; 0 = plate median, 100 = signal doubled | activation, % at 2 µM | 0.11% of 96,000 active | AID 697;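 active = activation at 2 µM above a set limit, the mean plus 5 SD, cut at about 37% in these data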
ERb SRC1 inh – ER-beta (human) coactivator binding inhibition; inhibition, % at 25.6 µM; TR-FRET ER-beta LBD / SRC1-Cy5 peptide binding; receptor agonist-loaded with 1 µM estradiol; AID 633; 1.3% of 86,000 active; Q92731;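 active = compounds whose percent inhibition of the receptor-coactivator binding signal exceeds about 50% in the single-dose screen, limit read from the data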;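 note: 0% = receptor plus peptide wells without compound and 100% = peptide-only wells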
LYP inh 2 – blocks human PTPN22 phosphatase activity; Q9Y2R2; recombinant LYP catalytic domain, DiFMUP fluorescence; inhibition, % at 2 µM; 0.21% of 96,000 active;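 active = inhibition at 2 µM at or above a set limit, the screen mean plus 3 SD, cut at about 24% in these data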;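 note: 0% = DMSO with enzyme and 100% = enzyme fully blocked by orthovanadate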
ERa coact inh – blocks coactivator binding to human estrogen receptor alpha. P03372. TR-FRET ER-alpha LBD / SRC-1 peptide, estradiol-bound. 1.7% of 86,000 active. AID 629. inhibition, % at 25.6 µM; in the data active = inhibition above about 50%;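 note: 0% = receptor plus peptide control and 100% = peptide only without receptor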
FAK blocker – blocks human focal adhesion kinase activity; 0.84% of 97,000 active; biochemical FAK kinase activity assay; inhibition, %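 (tested at 7 µM)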; in the data active = inhibition above about 19%;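 note: 0% = DMSO and 100% = reference compound high control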
Target sequence (Q05397 whole entry, looked up): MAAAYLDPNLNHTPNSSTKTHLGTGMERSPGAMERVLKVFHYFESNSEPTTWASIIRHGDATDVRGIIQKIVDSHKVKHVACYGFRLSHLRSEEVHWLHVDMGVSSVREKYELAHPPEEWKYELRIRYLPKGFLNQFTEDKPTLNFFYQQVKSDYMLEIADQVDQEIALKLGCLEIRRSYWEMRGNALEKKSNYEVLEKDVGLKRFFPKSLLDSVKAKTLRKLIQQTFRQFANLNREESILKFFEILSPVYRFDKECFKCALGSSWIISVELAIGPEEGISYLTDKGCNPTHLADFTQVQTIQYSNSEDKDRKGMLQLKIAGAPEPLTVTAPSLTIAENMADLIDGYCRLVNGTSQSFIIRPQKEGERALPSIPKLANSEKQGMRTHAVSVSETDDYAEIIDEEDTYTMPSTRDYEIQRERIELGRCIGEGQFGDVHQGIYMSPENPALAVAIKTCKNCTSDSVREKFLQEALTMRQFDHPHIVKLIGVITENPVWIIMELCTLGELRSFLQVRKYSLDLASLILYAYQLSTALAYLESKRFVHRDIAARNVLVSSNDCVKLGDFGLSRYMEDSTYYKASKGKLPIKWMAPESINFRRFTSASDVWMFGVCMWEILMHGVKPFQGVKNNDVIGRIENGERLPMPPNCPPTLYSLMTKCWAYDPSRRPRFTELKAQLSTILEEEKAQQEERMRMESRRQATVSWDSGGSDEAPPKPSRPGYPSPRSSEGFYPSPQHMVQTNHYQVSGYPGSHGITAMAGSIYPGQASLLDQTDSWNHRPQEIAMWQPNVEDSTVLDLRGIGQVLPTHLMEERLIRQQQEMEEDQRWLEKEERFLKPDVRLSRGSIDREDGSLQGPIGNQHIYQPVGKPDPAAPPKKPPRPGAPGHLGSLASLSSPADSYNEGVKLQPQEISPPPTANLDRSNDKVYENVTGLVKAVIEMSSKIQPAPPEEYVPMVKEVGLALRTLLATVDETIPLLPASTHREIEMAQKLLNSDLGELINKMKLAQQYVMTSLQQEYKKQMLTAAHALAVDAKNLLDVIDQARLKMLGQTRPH
* = called active by the depositor; x = no result shown; [ ] = remark or other dose. The list is not random: actives were taken first. Their share in the collection is about 3.4%.

SMILES	ERa SRC1 pot	PTPN22 act	ERb SRC1 inh	LYP inh 2	ERa coact inh	FAK blocker
NS(=O)(=O)c1ccc(CCNC2CC(=O)N(Cc3ccccc3)C2=O)cc1 (configuration not stated)	106	8	1	-10	7	1
CCC(C)C(NC(C)=O)C(=O)NC(=O)NC(c1ccccc1)c1ccccc1 (configuration not stated)	109	-13	-6	14	0	-1
COc1ccc2nc(NC(=O)C3CCCN(S(=O)(=O)c4c(C)noc4C)C3)sc2c1 (configuration not stated)	129	x	83*[fluorescence artefact?]	x	-1	x
Cc1nc2c(C)cccn2c1/C(O)=C1\C(=O)C(=O)N(CCN2CCOCC2)C1c1cccs1 (configuration not stated)	103	11	-7	-6	2	2
CN1CCN(S(=O)(=O)c2ccc3c4c(cccc24)C(=O)N3)CC1	148	3	-10	-5	26	12
COc1ccc(C(=O)CCN2CCCCCC2)cc1	x	6	x	-5	x	0
COc1ccc(-n2c(SCCC#N)nnc2-c2cc(Cl)ccc2OC)cc1Cl	399*[fluorescence artefact?]	-2	46	0	47	-2
O=S(=O)(Nc1nc2ccccc2nc1Nc1ccc2c(c1)OCCO2)c1cccs1	33	x	71*[fluorescence artefact?]	x	70*[fluorescence artefact?]	x
CC1Cc2ccccc2N1C(=O)CSc1nnc(-c2ccccc2)c(-c2ccccc2)n1 (configuration not stated)	x	-2	x	5	x	3
Brc1ccc2[nH]c3c(N4CCc5ccccc5C4)ncnc3c2c1	495*[fluorescence artefact?]	-4	3	6	13	5
CCOc1ccc2nc(SCC(=O)N(C)C)[nH]c2c1	123	4	-2	-1	3	1
CCOC(=O)c1c2c(n(C)c1COC)C(=O)C(=O)c1ccc(Br)cc1-2	57	-3	33	4	85*	52*
CSc1cc(-c2ccc(Cl)cc2)n(Cc2ccccc2)c(=O)c1C#N	164	13	35	-11	54*[fluorescence artefact?]	-1
CCOc1cccc(CNn2cnnc2)c1OCc1ccccc1Cl	102	4	-12	-2	-5	-2
N#Cc1c(-c2ccccc2)cc(-c2ccco2)c(C#N)c1N	98	-6	57*	3	80*	3
Cn1ccnc1SCC(=O)Nc1sccc1C#N	43	2	39	-2	67*[fluorescence artefact?]	10
CC(C)CN(CC(C)C)C(=O)C12CCC(C)(C(=O)O1)C2(C)C (configuration not stated)	110	0	-4	6	-5	6
C=CCNc1cc(C(F)(F)F)nc(-c2ccccn2)n1	x	4	x	-1	x	6
COC(=O)c1ccc(CSc2nc3c(cnn3-c3ccc(F)cc3)c(=O)[nH]2)o1	517*	-3	21	5	-21	-16
CCOC(=O)C1CCCN(C/C(O)=C(\C#N)c2nc(-c3ccccc3)cs2)C1 (configuration not stated)	82	-10	1	13	-2	-2
CC(=O)Nc1ccc(S(=O)(=O)NCc2ccc3c(c2)cc(C)n3C)cc1	81	x	40	x	13	5
O=C(Nc1cccc2cccc(NC(=O)c3ccco3)c12)c1ccco1	62	-2	52*	1	22	2
O=C(CSc1ncccc1C(=O)O)NCc1ccc(F)cc1	107	-4	-7	3	-5	-1
COC(=O)c1cc(COc2ccc3c(c2)oc(=O)c2ccccc23)c(C)o1	230*	3	23	-6	30	-3
O=C1CC(C(=O)Nc2ccc(C(=O)N3CCOCC3)cc2)C2(CCCCC2)O1 (configuration not stated)	116	8	-1	-12	56*[fluorescence artefact?]	0
SMILES	ERa SRC1 pot	PTPN22 act	ERb SRC1 inh	LYP inh 2	ERa coact inh	FAK blocker
O=C(NCC(=O)N(Cc1cccs1)C(C(=O)NC1CCCC1)c1ccncc1)c1ccco1 (configuration not stated)	75	7	9	-2	99*[fluorescence artefact?]	-1
CSc1ccccc1NC(=O)COc1ccccc1Cl	x	1	x	3	x	-4
COc1ccccc1NC(=O)CSc1nnc(COc2ccc(Cl)cc2)n1Cc1ccco1	100	5	-3	-8	-2	10
Cc1cccc(NC(=S)NNC(=O)CCn2cc(C)cn2)c1	x	1	x	1	x	-4
Cc1ccccc1-n1c(SC(C)C(=O)N2CCN(C)CC2)nc2ccccc2c1=O (configuration not stated)	x	3	x	-1	x	-3
Cc1onc(-c2ccccc2Cl)c1C(=O)NCc1ccccn1	112	-4	-1	0	-5	1
Cc1cccc2cc(-c3nc4c(C)cccn4c3NCc3ccco3)c(=O)[nH]c12	93	-3	4	3	3	3
Cc1cc([N+](=O)[O-])c(NCCCCCCO)c([N+](=O)[O-])c1	x	-4	x	2	x	4
COc1ccc(S(=O)(=O)Cc2ccc(C(=O)N3CCc4ccccc4C3)o2)cc1	119	2	1	-4	-2	6
CSc1nc(NCCOCCO)c2sc3nc(-c4ccco4)c4c(c3c2n1)CCC4	62	x	76*[fluorescence artefact?]	x	79*	x
CCCOc1ccc(-c2nnn(CC(=O)c3ccc4c(c3)OCCO4)n2)cc1	141	4	-7	-5	-10	-1
Oc1[nH]c2ccccc2c1C1=NCCCC1	27	2	92*[fluorescence artefact?]	-3	82*[fluorescence artefact?]	17
O=C(CSc1nnc(-c2ccc(S(=O)(=O)N3CCCC3)cc2)o1)N1CCCC1	107	1	2	0	1	0
CCCCn1c(SCC(N)=O)nc2c(sc3ccccc32)c1=O	263*	9	24	-10	53*[fluorescence artefact?]	5
COc1nc2ccccc2cc1-c1noc(-c2cccnc2)n1	215*[fluorescence artefact?]	x	16	x	17	x
CC(C)(C)OC(=O)N[C@@H](Cc1ccccc1)c1nnc(SCC(=O)O)o1	101	0	92*[fluorescence artefact?]	-3	3	-4
Cc1c(C(=O)Nc2ccncc2)sc2nc(-c3ccccc3)cn12	214*[fluorescence artefact?]	x	-4	x	14	x
Cc1nc(SCC(=O)Nc2ccc3c(c2)OCCO3)c2oc3ccccc3c2n1	732*[fluorescence artefact?]	5	40	-1	79*[fluorescence artefact?]	-9
O=C(Nc1ccccc1-c1ccccc1)c1ccc(NC(=O)c2ccco2)cc1	105	1	12	2	4	-1
Cn1nc(C(=O)Nc2c(-c3ccccc3)nc3sccn23)c2ccccc2c1=O	85	0	16	-1	62*[fluorescence artefact?]	5
O=C(N/N=C/c1cccc(Oc2ccc([N+](=O)[O-])cc2[N+](=O)[O-])c1)c1cncc(Br)c1	23	-4	39	1	96*	12
